This is an account of results in PubChem BioAssay (NCATS).

Molecules are shown by their SMILES. Activity calls are given as the source filed them. Entries that show only a call come without a potency. Calls come from the whole dose curve; as a rule, active = well fitted curve in the direction sought with a large enough effect; inconclusive = small, poorly fitted or top-dose-only effect, or another doubt; inactive = no such curve, though single readings can be large; an effect the other way counts as inactive or inconclusive.

Chain of Single-stranded DNA cytosine deaminase (Homo sapiens) (Q9GZX7 whole entry, looked up): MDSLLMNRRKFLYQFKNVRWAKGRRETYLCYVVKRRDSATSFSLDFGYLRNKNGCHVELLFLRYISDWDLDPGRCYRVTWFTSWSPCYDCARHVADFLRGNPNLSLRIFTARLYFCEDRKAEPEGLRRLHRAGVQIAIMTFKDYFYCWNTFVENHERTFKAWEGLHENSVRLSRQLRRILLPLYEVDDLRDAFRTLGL

System in the first assay: not listed separately
Kind of assay: Validation qHTS assay for inhibitors of Activation Induced Cytidine Deaminase (AID): UDG Counterscreen signal (AID 1347427). The note with it: biochemical UDG counterscreen, fluorescence signal; series mostly up to 115 µM. In short, it runs like this: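 Fluorescence at 560 nm excitation, 665 nm emission reports UDG signal after 250 mM NaOH (2x) addition and 30 min. Enzymes (AID 1 uM, UDG 2 U/mL, at 4/3x) preincubated 10 min with compound, then 4 h with 4x 250 nM DJC20/DJC23 substrate at room temperature.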
On the technique in general: qHTS replaces the single test concentration by a dilution series.
As for `NC(=O)COc1c(F)cc(SCCNS(=O)(=O)c2ccccc2)cc1F`, the Potency entry was “inactive”. Take `NC(N)=Nc1ccc2[nH]c3c(c2c1)C[C@@]1(O)[C@H]2Cc4ccc(O)c5c4[C@@]1(CCN2CC1CC1)[C@H]3O5`: the Potency result was “inactive”.

`Oc1ccc2c3c1O[C@H]1c4[nH]c5ccccc5c4C[C@@]4(O)C(C2)N(CC2CC2)CCC314` (stereo partly drawn): the Potency result is “inactive”. As for `CCCN1CCc2cccc3c2[C@H]1Cc1ccc(O)c(O)c1-3`, the Potency result was “inactive”.

`CCCN(CCC)[C@H]1CCc2c(F)ccc(O)c2C1`: the Potency entry was “inactive”. Take `NNC(=O)c1ccc(O)cc1`: the Potency result is “inactive”. Turning to `NNC(N)=O`, the Potency result is “inactive”. Turning to `Oc1ccc2c3c1O[C@H]1c4oc5ccccc5c4C[C@@]4(O)C(C2)N(CC2CC2)CCC314` (stereo partly drawn), the Potency entry is “inactive”. Regarding `O=S1(=O)N(CCN2CC=C(c3c[nH]c4cc(F)ccc34)CC2)c2cccc3c2N1CCC3`, the Potency result is “inactive”. On the same count and under the same terms, for `C[N+](C)(C)CC#CCOC(=O)Nc1cccc(Cl)c1` the value was “inactive”; for `N[C@@]1(C(=O)O)CC[C@@H](C(=O)O)C1`, “inactive”; for `OCc1cnc[nH]1`, “inactive”. Still for that read-out and setting: for `C=CCN1CCC23c4c5ccc(O)c4O[C@H]2C(=O)CC[C@@]3(O)C1C5` (stereo partly drawn) the value was “inactive”; for `COc1ccc2c(c1O)-c1cccc3c1[C@@H](C2)N(C)CC3`, “inactive”. Take `NC(Cc1cc(O)c(O)cc1O)C(=O)O` (stereo not drawn): the Potency result was “inactive”.

The next assay addresses Single-stranded DNA cytosine deaminase (Homo sapiens) (UniProt Q9GZX7). Put plainly: Validation qHTS assay for inhibitors of Activation Induced Cytidine Deaminase (AID): AID signal (AID 1347429). Note: potency is the fitted concentration of half-maximal effect. To be noted: Recombinant AID, FRET ssDNA deamination with UDG, fluorescence; series mostly up to 115 µM. In short, it runs like this:
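AID+UDG coupled FRET deamination; cpds up to 114 uM final; DJC20/DJC23 substrate, 4 hr RT; NaOH stop, 30 min RT; read Ex 540/Em 590.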
As for `CCCn1c(=O)c2[nH]c(C3CCCC3)nc2n(CCCOC(=O)c2ccc(S(=O)(=O)F)cc2)c1=O`, the Potency entry was “inactive”.

`Cc1[nH]c2ccc(O)cc2c1CCN`: the Potency entry is “inactive”.

As for `CCCN(CCC)C1CCc2cccc(O)c2C1` (stereo not drawn), the Potency entry is “inactive”. With `CCN1C[C@@]2(COC)C3[C@@H](OC)C4[C@@H]1C3([C@@H]1C[C@]3(O)[C@H](OC(=O)c5ccccc5)[C@@H]1[C@]4(OC(C)=O)[C@@H](O)[C@@H]3OC)[C@H](OC)C[C@H]2O`, the Potency result was “inactive”. For the molecule `C[C@@H]1O[C@@H](O[C@H]2C[C@@H](O)[C@]3(CO)[C@@H]4C(CC[C@]3(O)C2)[C@@]2(O)CC[C@H]([C@@H]3COC(=O)C3)[C@@]2(C)C[C@H]4O)[C@H](O)[C@H](O)[C@H]1O` (stereo partly drawn), the Potency entry was “inactive”. Take `CCCN1CCc2cc(O)cc3c2[C@H]1Cc1ccc(O)c(O)c1-3`: the Potency result is “inactive”.

As for `C[C@H](Cc1ccc2c(c1)OC(C(=O)O)(C(=O)O)O2)NC[C@H](O)c1cccc(Cl)c1`, the Potency result was “inactive”. In the case of `Clc1cc(I)cc(Cl)c1NC1=NCCN1`, the Potency entry is “inactive”.

On to `CC(=O)c1c(O)c(C)c(O)c(Cc2c(O)c3c(c(C(=O)/C=C/c4ccccc4)c2O)OC(C)(C)C=C3)c1O`, for which the Potency is 31.6 µM (active).

`COc1ccc2[nH]cc(CCN)c2c1`: the Potency result is “inactive”. In the case of `N=C(N)c1ccc(CS(=O)(=O)F)cc1`, the Potency result was “inactive”.

Consider `COc1ccc2[nH]c3c(c2c1)CCNC3`, for which the Potency result is “inactive”. Still for that read-out and setting: the same measure for `CC(N)Cc1c[nH]c2ccc(OCc3cccs3)cc12` (stereo not drawn): “inactive”; for `CN1CCc2cccc(Cl)c2CC1`: “inactive”. For `NC(=O)COc1c(F)cc(SCCNS(=O)(=O)c2ccccc2)cc1F`, the Potency result is “inactive”.

With `NC(N)=Nc1ccc2[nH]c3c(c2c1)C[C@@]1(O)[C@H]2Cc4ccc(O)c5c4[C@@]1(CCN2CC1CC1)[C@H]3O5`, the Potency is 79.4 µM (active). In the case of `Oc1ccc2c3c1O[C@H]1c4[nH]c5ccccc5c4C[C@@]4(O)C(C2)N(CC2CC2)CCC314` (stereo partly drawn), the Potency entry was “inactive”. With `CCCN1CCc2cccc3c2[C@H]1Cc1ccc(O)c(O)c1-3`, the Potency result was “inactive”. Consider `CCCN(CCC)[C@H]1CCc2c(F)ccc(O)c2C1`, for which the Potency entry is “inactive”. With `NNC(=O)c1ccc(O)cc1`, the Potency entry is “inactive”. Still for that read-out and setting: the same measure for `NNC(N)=O`: “inactive”; for `Oc1ccc2c3c1O[C@H]1c4oc5ccccc5c4C[C@@]4(O)C(C2)N(CC2CC2)CCC314` (stereo partly drawn): “inactive”. As to `C[N+](C)(C)CC#CCOC(=O)Nc1cccc(Cl)c1`, the Potency entry was “inactive”. In the case of `N[C@@]1(C(=O)O)CC[C@@H](C(=O)O)C1`, the Potency entry is “inactive”. Still for that read-out and setting: the same measure for `OCc1cnc[nH]1`: “inactive”; for `C=CCN1CCC23c4c5ccc(O)c4O[C@H]2C(=O)CC[C@@]3(O)C1C5` (stereo partly drawn): “inactive”. `COc1ccc2c(c1O)-c1cccc3c1[C@@H](C2)N(C)CC3`: the Potency entry is “inactive”. As to `NC(Cc1cc(O)c(O)cc1O)C(=O)O` (stereo not drawn), the Potency was 3.98 µM (active).
